For 11 compounds, Potency, activity change, negative = inhibition and outcome results are on record in PubChem BioAssay (Tox21).

Assay [1] concerns the target Acetylcholinesterase (Homo sapiens) (UniProt P22303). Put plainly: Acetylcholinesterase (AChE) small molecule antagonists: enzyme-based qHTS assay (AID 1347397). Note: nearly all actives have a fitted effect of over 55% in size. To be noted: Potency: AChE enzyme activity inhibition; outcome: AChE enzyme activity inhibition. In outline: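 First, recombinant human AChE (50 mU/mL as dispensed) received test compound or DMSO. Second, plates stood 30 min at room temperature. Third, DTNB and acetylthiocholine were added, followed by 10 min at room temperature and colorimetric detection.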

Assay [2] has the same target. Put plainly: Acetylcholinesterase (AChE) small molecule antagonists: enzyme-based qHTS assay with human liver microsomes (AID 1347399). Note: nearly all actives have a fitted effect of over 60% in size. To be noted: Potency: qHTS inhibition; outcome: qHTS inhibition. The method in brief: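 Recombinant human AChE (50 mU/mL in the enzyme mix) and human liver microsomes (0.25 mg/mL final) were preincubated with compound and NADPH (0.25 mg/mL final) for 30 min at 37 C. Acetylthiocholine/DTNB was then added; thiocholine was read colorimetrically after 10 min at room temperature.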

Values without a mark were called inactive. Activity calls are given as the source filed them. Calls come from the whole dose curve.
% is set by controls: 0 for no effect and ±100 for the full control effect.

Sequence of Acetylcholinesterase (Homo sapiens) (P22303 whole entry, looked up): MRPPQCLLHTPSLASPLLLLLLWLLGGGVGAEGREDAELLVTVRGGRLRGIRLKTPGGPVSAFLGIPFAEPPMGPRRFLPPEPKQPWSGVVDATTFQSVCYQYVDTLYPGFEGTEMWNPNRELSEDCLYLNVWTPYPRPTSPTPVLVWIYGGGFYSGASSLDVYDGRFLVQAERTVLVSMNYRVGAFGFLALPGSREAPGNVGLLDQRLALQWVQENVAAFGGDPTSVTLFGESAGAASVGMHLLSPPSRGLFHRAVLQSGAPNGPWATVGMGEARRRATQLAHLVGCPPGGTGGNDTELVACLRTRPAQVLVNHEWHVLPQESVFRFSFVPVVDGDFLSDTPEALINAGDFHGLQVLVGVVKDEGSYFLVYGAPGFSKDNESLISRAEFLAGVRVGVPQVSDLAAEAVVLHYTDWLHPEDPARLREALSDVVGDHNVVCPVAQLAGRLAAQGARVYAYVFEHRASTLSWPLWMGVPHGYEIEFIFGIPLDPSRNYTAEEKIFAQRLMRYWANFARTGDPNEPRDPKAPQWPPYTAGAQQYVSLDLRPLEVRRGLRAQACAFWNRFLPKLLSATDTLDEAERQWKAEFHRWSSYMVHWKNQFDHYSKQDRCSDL

With `O=[N+]([O-])c1cccc(S(=O)(=O)NCCNS(=O)(=O)c2cccc([N+](=O)[O-])c2)c1`, the Potency result in assay [1] and in assay [2] was “inactive” in each case.

As for `C1CCC(C(CC2CCCCN2)C2CCCCC2)CC1` (configuration not stated), the Potency result in assay [1] and in assay [2] was “inactive” throughout.

As for `O=C1c2ccccc2C(=O)c2cc(Cl)ccc21`, the activity change, negative = inhibition in assay [1] was -1.23% [at 10.5 µM]; in assay [2], 0.0166% [at 10.5 µM].

Consider `CC(C)=CCC1=C(O)c2ccccc2C(=O)C1=O`, for which the Potency result in assay [1] and in assay [2] was “inactive” throughout.

With `O=C(O)c1cccc(N(Cc2cccnc2)c2ccc(OC(F)F)c(OC(F)F)c2)c1`, the Potency result in assay [1] and in assay [2] was “inactive” throughout.

On to `CC(O)CCCCn1c(=O)c2c(ncn2C)n(C)c1=O` (configuration not stated), for which the Potency result in assay [1] and in assay [2] was “inactive” in each case.

For the compound `CN(C)CCC=C1c2ccccc2C=Cc2ccccc21`, the outcome in assay [1] and in assay [2] was inactive.

For the compound `COc1ccc2cc1Oc1ccc(cc1)C[C@H]1c3c(cc4c(c3Oc3cc5c(cc3OC)CCN(C)[C@@H]5C2)OCO4)CCN1C`, the Potency entry in assay [1] and in assay [2] was “inactive” in each case.

As to `Cc1cc(C)c(O)c(C(C)(C)C)c1`, the Potency entry in assay [1] and in assay [2] was “inactive” in each case.

For the compound `C[n+]1ccn(Cc2ccccc2)c1`, the Potency result in assay [1] and in assay [2] was “inactive” throughout.

Take `OCCc1ccncc1`: the Potency result in assay [1] and in assay [2] was “inactive” throughout.
